Screening data: PubChem, National Center for Advancing Translational Sciences (NCATS)
HP1b chromo inh = HTS for Inhibitors of HP1-beta Chromodomain Interactions with Methylated Histone Tails. AlphaScreen HP1-beta / biotin-H3K9me3 peptide binding. actives 0.56% (n = 390,000). Chromobox protein homolog 1 (Homo sapiens), P83916. Potency, µM (series often up to 114 µM), actives largely listed as inhibitors; note: nearly all actives have a fitted effect of over 70% in size
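Compound inhibition of the preformed complex between 50 nM HP1-beta and 50 nM biotinylated H3K9me3 peptide was read by AlphaScreen. Buffer was PBS pH 7.4 with 0.01% Tween-20. Incubations ran 30 min at room temperature, with 10 ug/mL donor/acceptor beads.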
G9a block = qHTS Assay for Inhibitors of Histone Lysine Methyltransferase G9a; Histone-lysine N-methyltransferase EHMT2 (Homo sapiens), Q96KQ7; Potency, µM (top dose mostly 102 µM), actives largely listed as inhibitors; G9a H3K9 monomethylation, AlphaScreen, 2 h; actives 8.8% (n = 350,000); note: nearly all actives have a fitted effect of over 75% in size
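Compounds were preincubated with 20 nM G9a for 15 min, after which biotinylated H3K9 peptide (500 nM) and SAM (20 uM) started a 2 h room-temperature reaction. Monomethylated product was quantified by antibody-based AlphaScreen chemiluminescence.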
GLS inh = qHTS for Inhibitors of Glutaminase (GLS); Glutaminase kidney isoform, mitochondrial (Homo sapiens), O94925; actives 0.21% (n = 410,000); AID 624170, 2012; Potency, µM (titrated, usually from 45.5 µM), actives largely listed as inhibitors; GLS enzymatic activity, qHTS titration
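Coupled fluorescence readout: glutamate oxidase/HRP/Amplex Red detect glutamate formed by hKGA from L-glutamine (1 mM solution added). Buffer 45 mM KH2PO4 pH 8.2, 0.02% Tween-20; reads at t0 and 30 min RT.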
JMJD2A Tudor inh = qHTS Assay for Inhibitors of JMJD2A-Tudor Domain; Lysine-specific demethylase 4A (Homo sapiens), O75164; AlphaScreen JMJD2A-Tudor / H3K4me3 peptide binding; Potency, µM (series often up to 114 µM), most hits filed as inhibitors; actives 4.4% (n = 390,000); note: nearly all actives have a fitted effect of over 50% in size
BAZ2B inh = qHTS Assay for Inhibitors of BAZ2B | AlphaScreen BAZ2B-H3K14Ac peptide displacement | Bromodomain adjacent to zinc finger domain protein 2B (Homo sapiens), Q9UIF8 | Potency, µM (titrated, usually from 114 µM), hits mostly inhibitors | actives 4.4% (n = 360,000); note: nearly all actives have a fitted effect of over 60% in size
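AlphaScreen displacement: compounds (up to 110uM) incubated 30 min at room temperature with a preformed 50 nM BAZ2B/50 nM biotinylated H3K14Ac peptide complex in PBS pH 7.4 with Tween-20. Donor and acceptor beads at 10 ug/mL final added, 20 min light-protected before reading.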
A number is an active result; [ ] = another dose, or the depositor's remark. An excerpt weighted towards active compounds, which were near 10% of everything screened. Calls come from the whole dose curve; as a rule, active = well fitted curve in the direction sought with a large enough effect; inconclusive = small, poorly fitted or top-dose-only effect, or another doubt; inactive = no such curve, though single readings can be large; an effect the other way counts as inactive or inconclusive.

For CCc1c(C)sc(NC(=S)Nc2nc(C)cc(C)n2)c1C(=O)OC the results were HP1b chromo inh inactive, G9a block inactive, GLS inh inactive, JMJD2A Tudor inh inactive and BAZ2B inh inactive.
Screening CC(C)(C)c1cc(C(=O)CCN2CCOCC2)cc(C(C)(C)C)c1O returned HP1b chromo inh inactive, G9a block 50µM, GLS inh inactive, JMJD2A Tudor inh inactive and BAZ2B inh inactive.
For CCCCn1nnnc1C1(C)CCC(=O)N1CCCN1CCOCC1 (stereo not drawn) the results were GLS inh inactive.
O=C(CSc1ncn[nH]1)c1ccccc1 was read as HP1b chromo inh inactive, G9a block 3.2µM, GLS inh inactive, JMJD2A Tudor inh 25µM and BAZ2B inh inconclusive.
`CCOC(=O)N1CC=C2C(C#N)=C(N)C(C#N)(C#N)[C@H](c3ccsc3)[C@H]2C1` gave HP1b chromo inh inactive, G9a block 44.7µM, GLS inh inactive, JMJD2A Tudor inh inactive and BAZ2B inh inactive.
Screening N#Cc1c(N2CCN(C(=O)c3ccco3)CC2)nc(-c2ccccc2)c2c1CCCC2 returned HP1b chromo inh inactive, G9a block inactive, GLS inh inactive, JMJD2A Tudor inh inactive and BAZ2B inh inactive.
Screening CC(C)(C)c1ccc(C(=O)NCC(=O)OCC(=O)N2CCCC2)cc1 returned HP1b chromo inh inactive, G9a block inconclusive, GLS inh inactive, JMJD2A Tudor inh inactive and BAZ2B inh inactive.
For N#Cc1ccc(C(=O)Nc2ccc(S(=O)(=O)NC3=NCCCCC3)cc2)cc1 the results were HP1b chromo inh inactive, G9a block 50µM, GLS inh inactive, JMJD2A Tudor inh inactive and BAZ2B inh inconclusive.
Screening CCCS(=O)(=O)NC(=O)C1(C)CCCN(C(=O)c2ccccc2F)C1 (stereo not drawn) returned GLS inh inactive.
COc1ccc(NC(=O)C2c3ccccc3OCC(=O)N2Cc2ccco2)cc1 (stereo not drawn) was read as GLS inh inactive.
N[C@@H](Cc1ccccc1)c1nnc2sc(SCc3ccccc3)nn12 was read as HP1b chromo inh inactive, G9a block 7.08µM, GLS inh inactive, JMJD2A Tudor inh inconclusive and BAZ2B inh inconclusive.
NC(=NCc1ccc(Cl)cc1Cl)NC(=O)c1nc(Cl)c(N)nc1N was read as G9a block inactive.
`O=C(OCc1ccccc1)N1CCC2CC1c1cc(N3CCNCC3)ccc12` (stereo not drawn) gave GLS inh inactive.
For CCN(CCCNC(=O)c1ccc(Sc2ccc(Cl)cc2)c(NC(C)=O)c1)c1cccc(C)c1 the results were HP1b chromo inh inconclusive, G9a block 12.6µM, GLS inh inactive, JMJD2A Tudor inh inconclusive and BAZ2B inh inconclusive.
Cc1ccc(/C=C2\Sc3ccccc3C2=O)s1 was read as HP1b chromo inh inactive, G9a block inactive[0.501 µM], GLS inh inactive, JMJD2A Tudor inh inactive and BAZ2B inh 8.91µM.
Screening COc1ccc(-c2nc(=S)[nH][nH]2)cc1 returned HP1b chromo inh 79µM, G9a block 1.8µM, GLS inh inactive, JMJD2A Tudor inh 2.5µM and BAZ2B inh inactive.
Screening CCC(=O)N1c2ccccc2CC1C(=O)NCCN1CCN(c2cc(Cl)ccc2C)CC1 (stereo not drawn) returned HP1b chromo inh inactive, G9a block inactive, GLS inh inactive, JMJD2A Tudor inh inconclusive and BAZ2B inh inconclusive.
For Clc1ccc(CN2CCN(c3ncccn3)CC2)cc1Cl the results were HP1b chromo inh inactive, GLS inh inactive, JMJD2A Tudor inh 13µM and BAZ2B inh 79µM.
Screening CCn1nnc2cc(C(=O)Nc3cc(Cl)ccc3C)ccc21 returned HP1b chromo inh inactive, G9a block inactive[12.7 µM], GLS inh inactive, JMJD2A Tudor inh inactive and BAZ2B inh inactive.
For CC1CCc2[nH]c3ccc(C(=O)NCC4CCCO4)cc3c2C1 (stereo not drawn) the results were HP1b chromo inh inconclusive, G9a block 45µM, GLS inh inactive, JMJD2A Tudor inh inconclusive and BAZ2B inh inactive.
For O=C(CN1N=C(c2ccc(Cl)cc2)CCC1=O)NCc1ccc(F)cc1 the results were HP1b chromo inh inactive, G9a block inactive, GLS inh inactive, JMJD2A Tudor inh inactive and BAZ2B inh inactive.
Screening COc1cc2c(cc1OC)-c1cc(NCc3ccccn3)nc(=O)n1CC2 returned HP1b chromo inh inactive, GLS inh inconclusive, JMJD2A Tudor inh inactive[11.4 µM] and BAZ2B inh 28µM.
O=C(O)Cc1cccc(=O)c(O)c1C(=O)O was read as HP1b chromo inh 40µM, GLS inh 2.2µM and JMJD2A Tudor inh 1.1µM.
For COc1ccccc1CNc1cc(-c2ccccc2)nc2nncn12 the results were HP1b chromo inh inactive, G9a block inactive, GLS inh inactive, JMJD2A Tudor inh inactive and BAZ2B inh inactive.
Screening O=C(CNC(=O)Cc1ccccc1)N=Nc1c(O)[nH]c2ccccc12 returned HP1b chromo inh inactive, G9a block inactive, GLS inh inactive, JMJD2A Tudor inh inactive and BAZ2B inh inactive.
